A selection: hits, their analogues and other compounds. The true share with any hit is near 12%.
Sfp inh: Sfp phosphopantetheinyl transferase inhibition | hit rate 3.5% among 310,000 | Potency, µM, for the others: largest response in the series, negative = inhibition, usual class: inhibitors | Biochemical Sfp PPTase activity, qHTS;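 further: the enzyme is Sfp with the accession as filed and its product quenches rhodamine fluorescence; 0% = enzyme reaction without inhibitor and -100% = no enzyme wells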
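Fluorescence-quenching assay: 15 nM Sfp-PPTase preincubated 15 min at room temperature with compound, then 5 uM rhodamine-CoA and 12.5 uM BHQ-2-labelled YbbR peptide added. Fluorescence (ex 525/em 598 nm) read at start and after 30 min; difference gives rate.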
G9a inh: G9a (human) methyltransferase inhibition; Q96KQ7; G9a H3K9 monomethylation, AlphaScreen, 2 h; hit rate 8.8% among 350,000; Potency, µM (titrated, usually from 102 µM), for the others: at the top dose activity, negative = inhibition, usual class: inhibitors; AID 504332; further: on the % scale 0 is the no-effect control and ±100 the full control effect; nearly all actives have a fitted effect of over 75% in size
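Enzyme 20 nM + cpd, 15 min RT; add b-H3K9 pep 500 nM / SAM 20 uM; 2 h RT; anti-H3K9me1 Ab 0.5 ug/mL + SA donor / anti-rabbit acceptor beads 20 ug/mL each, 10 min; AlphaScreen read.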
BAZ2B inh: inhibitors of human BAZ2B bromodomain; hit rate 4.4% among 360,000; Potency, µM (doses to about 114 µM), for inactives: at the highest dose activity change, negative = inhibition, actives largely listed as inhibitors; AlphaScreen BAZ2B-H3K14Ac peptide displacement; further: on the % scale 0 is the no-effect control and ±100 the full control effect; nearly all actives have a fitted effect of over 60% in size
Target sequence (Q9UIF8 whole entry, looked up): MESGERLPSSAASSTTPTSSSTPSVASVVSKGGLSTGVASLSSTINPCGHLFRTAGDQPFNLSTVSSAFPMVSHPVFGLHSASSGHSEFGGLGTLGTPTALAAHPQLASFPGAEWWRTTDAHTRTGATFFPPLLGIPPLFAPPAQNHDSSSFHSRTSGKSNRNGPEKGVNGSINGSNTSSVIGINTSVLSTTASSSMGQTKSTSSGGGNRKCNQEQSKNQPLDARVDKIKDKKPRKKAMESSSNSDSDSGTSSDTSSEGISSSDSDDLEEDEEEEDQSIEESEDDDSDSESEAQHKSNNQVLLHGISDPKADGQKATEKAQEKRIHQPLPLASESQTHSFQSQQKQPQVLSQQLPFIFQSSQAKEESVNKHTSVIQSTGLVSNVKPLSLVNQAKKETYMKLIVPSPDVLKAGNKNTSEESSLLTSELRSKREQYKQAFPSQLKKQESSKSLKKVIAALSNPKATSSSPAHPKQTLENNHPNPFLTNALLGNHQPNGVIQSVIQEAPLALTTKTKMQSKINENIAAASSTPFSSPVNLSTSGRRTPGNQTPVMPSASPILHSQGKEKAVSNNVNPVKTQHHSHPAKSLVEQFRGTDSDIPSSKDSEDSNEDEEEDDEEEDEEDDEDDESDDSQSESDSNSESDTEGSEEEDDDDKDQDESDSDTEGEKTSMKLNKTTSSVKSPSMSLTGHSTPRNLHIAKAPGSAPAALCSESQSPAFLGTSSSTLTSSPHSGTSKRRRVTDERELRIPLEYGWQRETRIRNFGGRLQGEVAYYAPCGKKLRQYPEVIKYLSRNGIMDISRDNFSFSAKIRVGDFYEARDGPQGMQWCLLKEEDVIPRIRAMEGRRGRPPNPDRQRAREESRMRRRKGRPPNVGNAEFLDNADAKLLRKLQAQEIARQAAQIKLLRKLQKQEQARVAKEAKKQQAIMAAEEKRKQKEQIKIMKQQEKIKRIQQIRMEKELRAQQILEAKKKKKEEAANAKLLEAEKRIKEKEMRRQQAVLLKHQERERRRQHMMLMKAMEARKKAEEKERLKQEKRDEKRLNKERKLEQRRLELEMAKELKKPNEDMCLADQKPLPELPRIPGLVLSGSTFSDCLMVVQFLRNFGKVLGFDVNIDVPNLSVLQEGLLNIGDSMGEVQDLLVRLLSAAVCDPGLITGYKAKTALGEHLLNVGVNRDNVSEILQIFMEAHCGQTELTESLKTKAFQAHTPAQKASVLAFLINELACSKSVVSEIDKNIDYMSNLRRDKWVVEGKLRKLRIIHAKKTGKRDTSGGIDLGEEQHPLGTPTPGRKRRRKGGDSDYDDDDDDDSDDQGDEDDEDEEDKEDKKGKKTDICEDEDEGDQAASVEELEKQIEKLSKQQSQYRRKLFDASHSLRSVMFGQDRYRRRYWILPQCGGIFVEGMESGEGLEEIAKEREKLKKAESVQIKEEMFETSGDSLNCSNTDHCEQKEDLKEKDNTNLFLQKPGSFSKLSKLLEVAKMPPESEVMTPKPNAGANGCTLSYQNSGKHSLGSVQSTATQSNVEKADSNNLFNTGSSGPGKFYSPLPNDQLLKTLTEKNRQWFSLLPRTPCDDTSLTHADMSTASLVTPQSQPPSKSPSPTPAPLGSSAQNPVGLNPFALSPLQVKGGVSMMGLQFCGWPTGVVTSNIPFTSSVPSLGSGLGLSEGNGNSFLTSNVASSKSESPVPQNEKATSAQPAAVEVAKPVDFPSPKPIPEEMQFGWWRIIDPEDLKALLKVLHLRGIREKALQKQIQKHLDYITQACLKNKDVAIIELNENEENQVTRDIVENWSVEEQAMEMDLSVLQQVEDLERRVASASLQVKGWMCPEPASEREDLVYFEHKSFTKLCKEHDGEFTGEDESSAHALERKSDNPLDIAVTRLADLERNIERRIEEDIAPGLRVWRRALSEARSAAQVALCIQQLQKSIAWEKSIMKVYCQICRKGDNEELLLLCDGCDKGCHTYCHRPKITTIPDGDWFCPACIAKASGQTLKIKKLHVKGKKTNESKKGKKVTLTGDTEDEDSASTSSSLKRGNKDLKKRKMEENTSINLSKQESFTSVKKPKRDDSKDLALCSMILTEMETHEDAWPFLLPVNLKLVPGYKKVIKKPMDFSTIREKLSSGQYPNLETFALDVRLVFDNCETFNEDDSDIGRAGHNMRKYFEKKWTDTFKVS
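AlphaScreen luminescence quantifies BAZ2B engagement of H3K14Ac peptide; the protein and biotinylated peptide are both at 50 nM final, buffer PBS pH 7.4 with 0.01% Tween-20, all steps at room temperature.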
HP1b binding inh: inhibitors of HP1-beta chromodomain binding to methylated histone tails | P83916 | AlphaScreen HP1-beta / biotin-H3K9me3 peptide binding | Potency, µM (series often up to 114 µM), without a hit: top-dose activity change, negative = inhibition, actives largely listed as inhibitors | hit rate 0.56% among 390,000 | AID 540317; further: nearly all actives have a fitted effect of over 70% in size
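AlphaScreen: HP1-beta (50 nM) preformed 30 min with biotin-H3(1-18)K9me3 peptide (50 nM) in PBS pH 7.4, 0.01% Tween-20. Compound added for 30 min at RT, then streptavidin donor/nickel chelate acceptor beads (10 ug/mL) for 30 min.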
PLK1 PBD block: inhibitors of human PLK1 polo-box domain binding | Plk1 PBD binding of FITC phosphopeptide, fluorescence polarization | Potency, µM, without a hit: max response, negative = inhibition, most hits filed as inhibitors | hit rate 2.8% among 360,000; further: series mostly up to about 57 µM; on the % scale 0 is the no-effect control and ±100 the full control effect; nearly all actives have a fitted effect of over 65% in size
JMJD2A Tudor: blocks the human JMJD2A Tudor domain. O75164. AID 504339. Potency, µM (series often up to 114 µM), for inactives: at the highest dose activity change, negative = inhibition, actives largely listed as inhibitors. hit rate 4.4% among 390,000. AlphaScreen JMJD2A-Tudor / H3K4me3 peptide binding; further: on the % scale 0 is the no-effect control and ±100 the full control effect; nearly all actives have a fitted effect of over 50% in size
* marks the source's active call; other numbers are inactive results; ? = inconclusive; · = no result given; [ ] = remark or other dose. The call rests on the fitted dose curve; in most records, active means well fitted curve in the direction sought with a large enough effect; inconclusive means small, poorly fitted or top-dose-only effect, or another doubt; inactive means no such curve, though single readings can be large; an effect the other way counts as inactive or inconclusive. Potency means the concentration at half of the fitted maximal effect.

SMILES	Sfp inh	G9a inh	BAZ2B inh	HP1b binding inh	PLK1 PBD block	JMJD2A Tudor
Cc1ccc(-c2nn(-c3ccccc3)cc2/C=C2\SC(=S)N(CC(=O)O)C2=O)cc1	50µM*	35µM*	22µM*	-24%[57 µM]	30µM*	40µM*
CCc1nc2c(OCc3ccc(OC)cc3)cccn2c1N(C)C(=O)c1ccco1	·	·	·	·	-8%	·
CC(=O)C1=C(C)N(Cc2ccccc2)C(=O)N[C@H]1c1cccc(C(F)(F)F)c1	15%	5%	-2%	22%	-18%	-28%
O=C1[C@H](Cc2ccccc2)NCC=CC[C@@H](c2ccc(Cl)cc2)N1Cc1ccccc1	·	·	·	11%	-7%	-31%
CCN(CC)c1ccc(/C=N/NC(=S)NC)c(O)c1	-8%	?	40µM*	?	-18%	45µM*
O=C(CCC(=O)N1CCOc2ccccc21)Nc1ccccc1Cl	13%	·	11%	23%	-10%	-19%
C/C(N)=C(/C#N)C(=O)COC(=O)c1ccccc1Oc1ccccc1	9%	3%[12.7 µM]	-29%	-18%	27µM*	?
Cc1ccc2nc(N3CCC(C(=O)N4CCN(c5cccc(Cl)c5)CC4)CC3)[nH]c2c1	·	-36%[59 µM]	71µM*	0%[57 µM]	·	56µM*
COC(=O)c1cc(CNC(=O)c2ccccc2OCc2c(C)noc2C)ccc1OC	21%	7%	-16%	47%	2%	-6%
O=Cc1ccc2ccc3cccnc3c2n1	-26%	?	?	48%	-5%	63µM*
O=C(Oc1ccc(Br)cc1C(=S)N1CCCC1)c1ccccc1F	45µM*	8.9µM*	-8%	-17%	27µM*	-12%
Cc1ccc2cc(CN(Cc3ccc4c(c3)OCO4)Cc3nnnn3Cc3ccco3)c(=O)[nH]c2c1C	22µM*	11µM*	-9%	17%	-12%	-32%
COC(=O)c1cc(=O)nc(NN=Cc2ccc(C)cc2)s1	·	·	·	·	-12%	·
O=C(c1c(F)c(F)c(F)c(F)c1F)N1CCN(c2cccc(C(F)(F)F)c2)CC1	-18%	?	0%	?	6µM*	14µM*
CS(=O)(=O)c1ccc(C(O)C(CO)NC(=O)C(Cl)Cl)cc1 (centres undefined)	11%	-41%[2.33 µM]	·	·	·	·
COc1ccc(NC(=O)C2CCCN(c3nn4c(=O)cc(C)nc4s3)C2)c(OC)c1 (centres undefined)	13%	64%[59 µM]	?	43%	5%	-7%
COc1ccc(OC)c(Nc2c3ccccc3nc3ccccc23)c1	-18%	-16%[2.33 µM]	50µM*	?	-4%	22µM*
O=C(CN1CCN(S(=O)(=O)c2ccc(Cl)cc2)CC1)c1ccc(O)c(O)c1	56µM*	·	?	-18%[57 µM]	-17%	18µM*
COc1cc(-n2nc(C)c3c2OC(N)=C(C#N)C3c2ccccc2)c(Cl)c(Br)c1O (centres undefined)	7%	?	45µM*	45µM*	-25%	-33%[11.4 µM]
Cc1csc(NC(=O)CSc2[nH]c(=O)ncc2C)n1	·	6%	-11%	30%	-10%	-12%
O=S(=O)(NCc1nnc2ccccn12)c1ccc(Cl)cc1	·	-8%[59 µM]	7%	49%	4%	-2%
CCN(CC)S(=O)(=O)c1ccc(-n2cnnn2)c(C)c1	13%	23%	1%	30%	-6%	2%
COCCCNC(=O)CN(c1ccc(OC)cc1)S(=O)(=O)c1ccc(NC(C)=O)cc1	8%	35%[12.7 µM]	-21%	22%	-8%	-23%
COc1cc2c(cc1NC(=O)COc1ccccc1OC)oc1ccccc12	-17%	-8%[59 µM]	-6%	43%	1%	-10%
COc1ccc(-c2ccc(CN3C(C)C(=O)N(Cc4cn(CCC5OCCO5)nn4)CCS3(=O)=O)cc2)cc1 (centres undefined)	·	·	·	·	42µM*	·
SMILES	Sfp inh	G9a inh	BAZ2B inh	HP1b binding inh	PLK1 PBD block	JMJD2A Tudor
CCc1nc(NCc2ccccn2)c2oc3ccccc3c2n1	13%	25µM*	?	35%	-3%	-23%
CCOC(=O)c1ccc(N2C(=O)C3C(C2=O)C(C(=O)c2ccc(Cl)cc2)N2CCCC32)cc1 (centres undefined)	?	?	50µM*	32%	-4%	-33%
COc1ccc(C(=O)NC(=O)CSc2n[nH]c(N)n2)cc1	·	·	·	33%	-12%	-3%
Cc1cccc(Nc2nnc(SCC(=O)c3ccc(O)cc3O)s2)c1	-7%	45µM*	-5%	38%	-27%	-27%
CCCCNC(=S)NNC(=O)c1c(Cl)c(C)nn1C	12%	-9%[59 µM]	1%	31%	-6%	-3%
NC(=O)C1CCN(Cc2nc3cc(Cl)ccc3c(=O)[nH]2)CC1	-7%	7%[59 µM]	5%	2%	-2%	-22%

Assay outcomes as filed in PubChem BioAssay.
